The values below come from PubChem BioAssay (NCATS).

Results filed as inconclusive are left out. The source made the active and inactive calls. The call rests on the fitted dose curve; tested in HEK293 reporter line.
On the % scale 0 is the no-effect control and ±100 the full control effect.

A short description of the assay: qHTS for Inhibitors of the Functional Ribonucleoprotein Complex (vRNP) of Lassa (LASV) Arenavirus: LASV Primary Screen - GLuc reporter signal (AID 1347082). Further: nearly all actives have a fitted effect of over 60% in size. The note with it: LASV minigenome vRNP, Gaussia luciferase reporter; series mostly up to 57.5 µM; activity change, negative = inhibition: at the top concentration. A general note: qHTS replaces the single test concentration by a dilution series.
Regarding `O=C(O)Cc1cccc2ccccc12`, the Potency result was “inactive”.

As to `C[C@@H](O)[C@H]1C(=O)N2C(C(=O)O)=C(SCCN=CN)C[C@H]12`, the Potency entry is “inactive”.

Consider `Cn1c(=O)c2[nH]cnc2n(C)c1=O`, for which the Potency result is “inactive”.

As for `CCOC(=O)O[C@]1(C(=O)OCCl)CC[C@H]2[C@@H]3CCC4=CC(=O)C=C[C@]4(C)[C@H]3[C@@H](O)C[C@@]21C`, the “activity change, negative = inhibition” value was 8.88% (inactive).

In the case of `CC[C@H](C)[C@H](N)C(=O)O`, the “activity change, negative = inhibition” value is -17% (inactive).

As for `Nc1ccc([N+](=O)[O-])c(C(F)(F)F)c1`, the “activity change, negative = inhibition” value was -11.6% (inactive).

With `CSCC[C@H](NC(=O)[C@H](Cc1c[nH]c2ccccc12)NC(=O)CCNC(=O)OC(C)(C)C)C(=O)N[C@@H](CC(=O)O)C(=O)N[C@@H](Cc1ccccc1)C(N)=O`, the “activity change, negative = inhibition” value was -14.8% (inactive).

Consider `COc1ccc2[nH]cc(CCNC(C)=O)c2c1`, for which the Potency entry is “inactive”.

As to `CNC[C@H](O)c1cccc(O)c1`, the Potency entry is “inactive”.

In the case of `O=C1CCCc2c(O)cccc21`, the “activity change, negative = inhibition” value is 5.13% (inactive).

On to `COC(=O)c1cccnc1`, for which the Potency entry was “inactive”.

For `COc1cc(C=O)ccc1O`, the “activity change, negative = inhibition” value was -7.19% (inactive).

As to `CC[N+](C)(CC)CCOC(=O)C1c2ccccc2Oc2ccccc21`, the “activity change, negative = inhibition” value is 7.18% (inactive).

For `CCCCC(O)/C=C(C)/C=C/C=C/C(=O)N1CCCC1=O` (centres undefined), the “activity change, negative = inhibition” value is 3.86% (inactive).

As to `CO[C@@]1(NC(=O)C(C(=O)O)c2ccc(O)cc2)C(=O)N2C(C(=O)O)=C(CSc3nnnn3C)CO[C@@H]21` (some centres undefined), the “activity change, negative = inhibition” value is 0.818% (inactive).

As for `COc1ccc(C2C(=O)c3ccccc3C2=O)cc1`, the “activity change, negative = inhibition” value was 4.55% (inactive).

With `NS(=O)(=O)c1cc2c(cc1Cl)NC(CC1CCCC1)NS2(=O)=O` (centres undefined), the “activity change, negative = inhibition” value is 7.09% (inactive).

As for `CCCCCC(C)N` (centres undefined), the “activity change, negative = inhibition” value was -18.9% (inactive).

Turning to `Cc1ccc(C(=O)C(=O)O)cc1C`, the “activity change, negative = inhibition” value is 0.697% (inactive).

With `CC(=O)[C@H]1CC[C@H]2[C@@H]3C[C@H](C)C4=CC(=O)CC[C@]4(C)[C@H]3[C@@H](O)C[C@]12C`, the “activity change, negative = inhibition” value was 20.7% (inactive).

As for `CC(=O)Nc1ccc(CC(=O)O)cc1`, the “activity change, negative = inhibition” value was 0.164% (inactive).

For `COc1cc(OC)c(C(=O)CCCN2CCCC2)c(OC)c1`, the Potency result is “inactive”.

In the case of `COc1ccc2nc(SCc3ncc(C)c(OC)c3C)[nH]c2c1`, the “activity change, negative = inhibition” value is -3.08% (inactive).

For `COc1ccc2c(c1)CCCC2=O`, the “activity change, negative = inhibition” value is -4.85% (inactive).

With `COc1ccc(C(=O)N2CCN(CC(=O)N3CCOCC3)CC2)cc1`, the “activity change, negative = inhibition” value was 0.928% (inactive).

For `CC(N=C(NC#N)Nc1ccncc1)C(C)(C)C` (centres undefined), the Potency entry was “inactive”.

In the case of `CC(=O)Nc1ccc(OC(=O)c2ccccc2OC(C)=O)cc1`, the “activity change, negative = inhibition” value was 4.37% (inactive).

With `C=CCc1ccc(O)c(OC)c1`, the “activity change, negative = inhibition” value was 2.26% (inactive).

As to `CC1(C)O[C@@H]2C[C@H]3[C@@H]4C[C@H](F)C5=CC(=O)C=C[C@]5(C)[C@@]4(F)[C@@H](O)C[C@]3(C)[C@]2(C(=O)CO)O1`, the “activity change, negative = inhibition” value is -2.53% (inactive).

Consider `Nc1ccn([C@@H]2O[C@H](CO)[C@@H](O)C2O)c(=O)n1` (some centres undefined), for which the Potency entry is “inactive”.

`CCN[C@H]1CN(CCCOC)S(=O)(=O)c2sc(S(N)(=O)=O)cc21`: the “activity change, negative = inhibition” value was 1.73% (inactive).

`CCOc1ncc(F)c(=O)[nH]1`: the “activity change, negative = inhibition” value is -4.44% (inactive).

Consider `CN=C(N)NC(=O)Nc1c(C)cccc1C`, for which the “activity change, negative = inhibition” value is -3.97% (inactive).

As to `CC1CC(OC(=O)c2ccccc2O)CC(C)(C)C1` (centres undefined), the “activity change, negative = inhibition” value was 7.94% (inactive).

Regarding `CCCC(=O)O[C@]1(C(=O)COC(=O)CC)CC[C@H]2[C@@H]3CCC4=CC(=O)CC[C@]4(C)[C@H]3[C@@H](O)C[C@@]21C`, the “activity change, negative = inhibition” value was -32.6% [at 24.7 µM] (inactive).

Regarding `O=C(O)c1ccc[n+]([O-])c1`, the “activity change, negative = inhibition” value was -4.81% (inactive).

`Nc1ncnc2c1ncn2[C@@H]1O[C@H](CO)[C@@H](O)[C@H]1O`: the Potency entry is “inactive”.

For the molecule `CC(=O)N(CC(O)CO)c1c(I)c(C(=O)NCC(O)CO)c(I)c(C(=O)NCC(O)CO)c1I` (centres undefined), the “activity change, negative = inhibition” value is 6.57% (inactive).

With `c1ccc2c(CC3=NCCN3)cccc2c1`, the “activity change, negative = inhibition” value was 3.97% (inactive).
